aSyn 5UTR act: Activators via SNCA 5'UTR binding, MLPCN. alpha-synuclein 5'UTR reporter, activators screen. activity score, % (tested at 7.5 µM), hits read low. 300,000 compounds, 7.1% hits; in the data active = activity score below about -60%
* hit, by the source's call. Only a sample is shown.

SMILES	aSyn 5UTR act
CC(C)(C)c1ccc(Oc2ccc(NC(=O)c3ccccc3C(=O)O)cn2)cc1	85.7
O=C(O)c1cccc(NC2=Nc3cccc4cccc2c34)c1	-114.0*
CN(C)S(=O)(=O)c1ccc2nc(NC(=O)c3cccs3)sc2c1	-107.6*
COc1cccc(/C=N/NC(=O)c2ccoc2C)c1	-125.2*
CCCCSc1nnc2c(n1)[nH]c1ccccc12	-134.7*
O=C(Nc1ccc2c(c1)Cc1ccccc1-2)c1ccc(Br)o1	-94.5*
O=C(NC(=S)NC1CCCCC1)c1ccc(F)cc1	-162.3*
C/C(=N\NC(=O)c1nn(C)c(C)c1Br)c1ccc(NC(=O)c2ccccc2F)cc1	-68.5*
CCc1cc2cc(C(=O)Nc3ccc(C)cc3)sc2s1	-89.7*
CC(=O)Nc1c(-c2ccc3ccccc3c2)nc2ccccn12	-124.3*
O=C(Nc1ccc(-n2cnnn2)cc1)c1cn2ccccc2n1	-88.5*
COc1ccc(-c2nnc(-c3ccc(N)cc3)o2)cc1	-112.6*
CC(=O)c1cccc(NC(=O)c2noc3c2CCc2ccccc2-3)c1	-167.9*
Cc1cc(C)c2c(n1)sc1c(=O)n(CC(=O)c3ccccc3)cnc12	-131.7*
CN(CC(=O)N1CCc2ccccc21)S(=O)(=O)c1cccs1	-129.8*
O=C(Nc1ccccc1)c1ccc(CSc2ccccn2)cc1	-102.2*
Cc1ccc(/C=N/NC(=O)c2cccs2)o1	-65.3*
COc1ccccc1/C=N/Nc1nncc2ccccc12	-131.5*
O=[N+]([O-])c1ccc(-c2cc(-c3ccc(Cl)cc3)n[nH]2)cc1	-74.6*
COc1ccc(CCn2c(-c3ccccc3)nc3c(c(=O)c4ccccc4n3C)c2=O)cc1	-86.4*
CC1CCN(C(=O)CSc2nnc(-c3cccs3)o2)CC1	-79.3*
O=C1c2ccsc2SCCN1Cc1ccccc1	-65.0*
O=C(CSc1ccccc1)Nc1ccc2c(c1)OCO2	-125.0*
CN(c1ccc(C(=O)NCCSC(C)(C)C)cc1)S(C)(=O)=O	-81.1*
O=C(NCc1ccc(F)cc1)Nc1cccc(Cl)c1	-149.0*
SMILES	aSyn 5UTR act
O=C(Nc1nc(-c2ccccn2)cs1)c1ccccc1-n1cnnn1	98.3
O=C(COc1ccccc1O)Nc1ccccc1Cl	-98.8*
Cc1ccc(CNC(=O)C2(S(=O)(=O)c3ccccc3)CC=CC2)cc1	-113.7*
COc1ccc(NC(=O)CCCc2ccccc2)cc1OC	-136.1*
O=[N+]([O-])c1ccc(-c2ncc(-c3ccc(Br)cc3)o2)cc1	-194.9*
O=C(Nc1ncc(Cc2cccc(Cl)c2)s1)C1CCCO1 (stereo not drawn)	-161.3*
Cc1ccc(NC(=O)CCc2c(C)nn(-c3ccc(N4CCCCC4)nn3)c2C)cc1	-107.1*
CC(=O)Nc1sc(N/N=C/c2ccc(N(C)C)cc2)nc1-c1ccc(C)cc1	-68.0*
CCCCCCc1ccc(N2C[C@H](C)[C@@H](CC(=O)NCc3ccccc3)C2=O)cc1	-82.2*
O=C(CSc1nnc2ccccn12)Nc1ncc(Cl)cc1Cl	-78.2*
Oc1cccc(/C=N/N=C/c2cccc(O)c2O)c1O	-70.4*
CC(C)(C)C1CCc2nc(NC(=O)Cc3cn4ccsc4n3)sc2C1 (stereo not drawn)	-65.6*
Cc1ccc(NC(=O)c2ccc(CSc3nnc(-c4ccncc4)n3C)cc2)cc1	-108.2*
CC1=Nc2cc(C(=O)NCCCOC(C)C)ccc2Sc2ccc(C)cc21	76.6
CCOc1ccccc1CNS(=O)(=O)c1ccc(-c2cnc(C3CC3)o2)cc1	74.3
Cn1c(/C=C/c2ccccc2)nc2ccccc2c1=O	-137.5*
COc1ccc(NC(=O)/C=C/c2ccc(F)cc2)cn1	-113.9*
Cc1ccc(OCCCCn2cnc3ccccc32)c(C)c1	-88.1*
CCCC1(C)Nc2ccccc2-c2nc3ccccc3n21 (stereo not drawn)	-95.7*
C/C(NC(=O)c1ccccc1)=C1/C(=O)CC2C1C2(C)C (stereo not drawn)	-98.8*
O=C(CSc1n[nH]c(-c2ccccn2)n1)Nc1cccc(Cl)c1	86.4
O=C(Nc1cc2c(cc1Br)OCCO2)c1ccco1	-100.6*
COc1ccccc1N1CCN(/N=C/C(Cl)=C/c2ccccc2)CC1	-158.9*
Nn1c(SCc2ccccc2)nc2ccccc21	-126.5*
COC(=O)c1c(C)[nH]c(/C=N/Nc2ccccc2)c1C	-70.5*
SMILES	aSyn 5UTR act
O=c1c2c3c(sc2nc2n1CCCC2)CCCCC3	-105.4*
COc1cc(SC)ccc1C(=O)Nc1ccc(Br)cn1	100.8
O=C1N(c2ccccc2)C[C@@H]2C[C@@H](c3cc4ccccc4o3)N3CCC[C@@]123	-594.1*
COc1ccc(N2CCN(C(=O)c3ccc4nc(N5CCCCC5)sc4c3)CC2)cc1	-192.1*
CCn1c(SCC(=O)Nc2ccc(C)cc2)nc(O)cc1=O	-70.6*
CCn1c(O)c(N=Nc2ccc3ccccc3n2)c2ccccc21	-143.1*
COC(=O)N/N=C\c1ccc(OC/C=C/c2ccccc2)cc1	-94.9*
O=C(CCN1C(=O)S/C(=C\C=C\c2ccccc2)C1=O)Nc1ccc(O)cc1	-203.7*
COc1cc2[nH]c3c(=O)n4c(nc3c2cc1OC)SCCC4	-97.0*
CC(C)(C)Nc1nc(Cl)nc(Nc2ccccc2)n1	-136.0*
Cc1ccc(S(=O)(=O)N2CCCCC2)cc1NC(=O)c1ccc2ccccc2n1	-121.9*
CCN(CC)C(=N)/C(C#N)=N/Nc1ccccc1	-80.9*
O=C(Nc1ccc2c(c1)OCCO2)N1CCN(c2ccc(F)cc2)CC1	-87.9*
COc1ccc(N2CCN(S(=O)(=O)CCNC(=O)Cc3ccc([N+](=O)[O-])cc3)CC2)cc1	65.3
CN(C)CCNC(=O)C(=O)Nc1ccc2c(c1)N(S(=O)(=O)c1cccs1)CCC2	-63.2*
Cc1cc2ncc(-c3ncc(C(F)(F)F)cc3Cl)cn2n1	65.4
Cc1ccc(-c2nc3ccccc3s2)cc1S(=O)(=O)N1CCCC1	-62.8*
Cc1ccc(/C=N/Nc2nnc(Cl)c3ccccc23)cc1	-156.7*
Cc1nc(-c2ccc(C(=O)Nc3ccccc3F)cc2)cs1	92.4
Cc1cc(C(=O)COc2ncnc3sccc23)c(C)n1C1CC1	-78.6*
COc1ccc(C(=O)CN2C(=O)c3ccccc3S2(=O)=O)cc1	101.3
O=C(CCN1C(=O)/C(=C/c2ccccc2Cl)SC1=S)N1CCOCC1	-73.2*
Cn1ncc(Oc2ccc([N+](=O)[O-])cc2)c(Cl)c1=O	-65.8*
O=C(Cc1ccccc1)c1ccc2c(c1)OCCO2	-107.3*
CC(=O)c1ccc(N/N=C(/C(N)=O)C2=NC(C)(C)Cc3ccccc32)cc1	56.4
SMILES	aSyn 5UTR act
NC(=O)c1ccsc1NC(=O)c1cccs1	-164.5*
Cc1ccc(C(=O)n2nc(-c3ccccc3)nc2NCc2ccco2)cc1	-67.7*
Cc1ccc(-n2cnc3c(sc4nccc(N(C)C)c43)c2=O)cc1	-132.1*
Cn1cc(C(=O)Nc2ccc(Cl)c(Cl)c2)cn1	-84.6*
CN(N=Nc1ccc([N+](=O)[O-])cc1)c1ccccc1	-111.7*
O=C(Nc1cccc(Cl)c1)c1ccc2c(=O)n3c(nc2c1)CCCCC3	-216.7*
C(=N\Nc1ncnc2ccccc12)/c1ccccc1	-212.4*
CS(=O)(=O)N1CCc2cc(C(=O)Nc3ccc(Br)cc3)ccc21	-76.6*
CCC(=O)Nc1ccc2oc(-c3cccnc3)nc2c1	-100.8*
Fc1ccc(/C=N/NC2=Nc3cccc4cccc2c34)cc1	-294.1*
O=C(Nc1ccc2[nH]ncc2c1)c1ccc(F)cc1	-89.8*
CC(C)N1C(=O)/C(=C/c2nc3ccccc3c(=O)n2-c2ccccc2)c2ccccc21	-66.5*
Cc1ccc(-c2csc(NC(=O)CSc3nc(C)cc(=O)[nH]3)n2)cc1	-114.7*
CCN(CC)S(=O)(=O)c1cccc(C(=O)N[C@H](C(=O)Nc2nc3ccc(F)cc3s2)C(C)C)c1	-82.8*
C/C(=N\NC(=S)Nc1cccc(C)c1)c1ccco1	-188.6*
COc1ccc(OCc2cc(C(=O)N(C)CC3CCCCO3)no2)c(Cl)c1 (stereo not drawn)	-70.5*

Source: PubChem
